According to the supplement of paper PMC7866885, “A novel bicyclic 2,4-diaminopyrimidine inhibitor of Streptococcus suis dihydrofolate reductase” (PeerJ, 2021):
± gives the standard deviation.

What was measured:
Streptococcus suis HE06 = test: percent growth relative to DMSO control; higher = less growth inhibition; conditions: 10 µM; incubation time 18 h
Description: (§1)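 CLSI broth microdilution: 5x10^4 CFU of Streptococcus suis (strain P1/7 or HE06) incubated with 10 µM Pathogen Box compound in cation-adjusted Mueller Hinton broth, 37 °C, 5% CO2, 18 h. Growth read as OD600 and expressed as percent of the DMSO-treated control (100%); mean ± SD of three independent experiments.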

Streptococcus suis P1/7 = test: as above; conditions: 10 µM; incubation time 18 h
Description: as §1

Compound | percent growth (Streptococcus suis HE06) [%] | percent growth (Streptococcus suis P1/7) [%]
CCCn1nnc(NC(=O)COc2ccc(C3CCCCC3)cc2)n1 | 115.2 ± 1 | 85.9 ± 12
Cc1ccc(S(=O)(=O)N2CCN(C(=O)c3cc(-c4ccccc4)[nH]n3)CC2)cc1 | 118 ± 39 | 83.1 ± 19
COC(=O)c1c(NC(=O)c2c(F)c(F)c(F)c(F)c2F)sc2c1CCCCC2 | 105 ± 7.8 | 
O=C(NC1CC1)c1ccc(CSCc2ccccc2Cl)o1 | 83.2 ± 21 | 65.8 ± 24
COc1cccc(-c2nc3c(N4CCCC4)cccc3n2CC2CCCN2)n1 (centres undefined) | 84.4 ± 7 | 58.2 ± 19
Cc1ccc(S(=O)(=O)n2cc(-c3ccnc(N)c3)c3cc(Br)cnc32)cc1 | 95.2 ± 32 | 61.5 ± 15
Cc1ccccc1C(=O)N1N=C(Nc2ccccc2)SC1(C)C | 104 ± 8.3 | 80.9 ± 23
Cc1ccc(NC(=O)c2cc(S(=O)(=O)NC(C)(C)C)ccc2C)nc1 | 207 ± 200 | 75.6 ± 20
CNC(=O)C1Cc2ccccc2N1C(=O)Cc1ccc(F)cc1 (centres undefined) | 96.6 ± 1.8 | 94.5 ± 32
COc1cc2ncnc(NC3CCN(Cc4ccccc4)CC3)c2cc1OC | 103 ± 27 | 122 ± 11
CCC(Sc1nc2ccccc2o1)C(=O)Nc1nccs1 (centres undefined) | 0 | 9.43 ± 16
CN1CCN(S(=O)(=O)c2ccc(-c3ccc4c(Nc5ncc(Cl)cn5)ccnc4c3)cc2)CC1 | 92.2 ± 8.5 | 103 ± 47
Cc1ccccc1CN1CCC(O)(c2ccc(Cl)c(C(F)(F)F)c2)CC1 | 93.7 ± 15 | 102 ± 50
Cc1cc(NC(=O)c2ccc(S(=O)(=O)N(Cc3ccccc3)C(C)C)cc2)no1 | 105 ± 27 | 71.6 ± 30
CN(C)CCNC(=O)N1CCCN(c2ncnc3cc(-c4ccccc4)sc23)CC1 | 92.9 ± 31 | 72.1 ± 3.5
COc1ccc(Cl)cc1NC(=O)CN(C)C(=O)c1cnn(-c2ccccc2)n1 | 79.4 ± 7.2 | 80.3 ± 29
COc1ccc(Cn2cnc3c(-c4ccco4)nc(Cl)nc32)cc1 | 88.5 ± 13 | 
CC(=O)Oc1ccccc1C(=O)Nc1ncc([N+](=O)[O-])s1 | 42.5 ± 18 | 35.5 ± 5.8
CC(C)C(Oc1cccc2ccccc12)C(=O)O (centres undefined) | 87 ± 4.3 | 64 ± 22
Cc1cc(Cl)ccc1NC(=O)CCc1ccc(S(=O)(=O)NCC(C)C)cc1 | 87.8 ± 9.9 | 95.4 ± 17

Compound | percent growth (Streptococcus suis HE06) [%] | percent growth (Streptococcus suis P1/7) [%]
CCc1ccc([C@@H]2C[C@H](C(F)(F)F)n3ncc(C(=O)NCc4ccc(OC)cc4)c3N2)cc1 | 92.3 ± 12 | 75.4 ± 5.3
COc1ccc(OC(C)C(=O)Nc2ccc(Cl)cc2C)cc1 (centres undefined) | 107 ± 13 | 82.7 ± 6.3
CC1=NN(c2nc3ccccc3s2)C(=O)C1Cc1cccc2ccccc12 (centres undefined) | 0.762 ± 0.8 | 3.74 ± 3.5
CNc1cc(C)nc(C2CN(C(=O)c3n[nH]c4ccccc34)CCO2)c1 (centres undefined) | 89.6 ± 5.4 | 105 ± 50
O=C(NC1CC1)c1ccc(N2CCOc3ccc(Cl)cc32)s1 | 73.8 ± 20 | 
CCOc1ccc2cc(-c3nn(CC4CCN(C)CC4)c4ncnc(N)c34)ccc2c1 | 97 ± 13 | 
Cc1ccc2c(c1C)NC(=O)C21NN=C(c2ccccc2)S1 (centres undefined) | 0.434 ± 0.78 | 0.432 ± 0.48
COc1cc(C2=NCCN2)cc2cc(-c3ccc(C4=NCCN4)cc3)oc12 | 106 ± 34 | 83.2 ± 17
CCc1nc2ccccc2n1CC(O)COc1cc(C)ccc1Cl (centres undefined) | 65.7 ± 22 | 103 ± 41
Cc1cc(C)n(-c2ccc(NC(=O)C3CCN(Cc4cnc(C)s4)CC3)cc2)n1 | 95.3 ± 24 | 65.6 ± 19
COc1ccc(C2=NCCN2)cc1-c1cn(-c2cccc(C3=NCCN3)c2)nn1 | 99.9 ± 10 | 87.9 ± 21
COc1ccc(-c2cnc3cnc(-c4cccc(OC(C)C)c4)cn23)cc1 | 59 ± 50 | 25.7 ± 45
C[C@@H]1[C@H](O)[C@@H](C)/C=C/C=C/C=C/C=C/C=C/C=C/C=C/[C@H](O[C@@H]2O[C@H](C)[C@@H](O)[C@H](N)[C@@H]2O)C[C@@H]2O[C@](O)(C[C@@H](O)C[C@@H](O)[C@H](O)CC[C@@H](O)C[C@@H](O)CC(=O)O[C@H]1C)C[C@H](O)[C@H]2C(=O)O | 97.2 ± 8.6 | 92.3 ± 14
COc1ccc(-c2nn(C(C)C)c3ncnc(N)c23)cc1OC | 112 ± 26 | 
CN1CCCN(C(c2ccccc2)c2ccc(Cl)cc2)CC1 (centres undefined) | 91.9 ± 4.1 | 85.4 ± 14
Cc1cccnc1NC(=O)c1cccc(OCc2c(C)noc2C)c1 | 81.4 ± 11 | 96.3 ± 39
Cc1nn(C(=O)Nc2cccc(C(F)(F)F)c2)c(C)c1Sc1ncccn1 | 25.4 ± 40 | -0.122 ± 0.21
CCCNC(=O)N1CCC2(CC1)CC(=O)c1cc(C)ccc1O2 | 87.9 ± 23 | 61.5 ± 9.9
c1csc(-c2cnc3sc(NCC4CCOCC4)nn23)c1 | 109 ± 22 | 
COc1ccc(C2=NN(C3CCCCCC3)C(=O)[C@@H]3CC=CC[C@H]23)cc1OCCCCOc1ccc(-c2nn[nH]n2)cc1 | 0 | 0.12 ± 0.21
